Bioassay records from PubChem BioAssay.
KB-V1 cytotox: qHTS assay for MDR1-selective chemotherapeutics: Primary screen using the drug-selected MDR subline cells KB-V1 | KB-V1 MDR cells viability, CellTiter-Glo, 72 h | Potency, µM (titrated, usually from 46.1 µM), usual class: cytotoxic | 3.4% of 400,000 active; further: potency means the concentration at half of the fitted maximal effect; on the % scale 0 is the no-effect control and ±100 the full control effect; nearly all actives have a fitted effect of over 60% in size
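Potencies derive from concentration-effect curves fitted to normalized luminescence (CellTiter-Glo) of KB-V1 cells treated for 72 h at 37 degrees C in phenol-red-free DMEM containing 10% FBS.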
MCF10A rerep: A quantitative high throughput screen for small molecules that induce DNA re-replication in MCF 10a normal breast cells; MCF 10A DNA re-replication, Hoechst nuclear intensity, 48 h; Potency, µM (highest dose often 46.1 µM), inactives show top-dose activity, positive = re-replication, most hits filed as activators; 2.9% of 350,000 active; AID 624296, 2012; further: potency means the concentration at half of the fitted maximal effect; % of control where 0% means no effect; nearly all actives have a fitted effect of over 50% in size
S-ASM inh: Inhibitors of Secretory Acid Sphingomyelinase (S-ASM): qHTS | Sphingomyelin phosphodiesterase (Homo sapiens), P17405 | placental ASM, HMU-PC fluorogenic substrate, 60 min | Potency, µM (doses to about 57.5 µM), inactives show at the top dose activity change, negative = inhibition, hits mostly inhibitors | 0.006% of 340,000 active | AID 504937, 2011; further: potency means the concentration at half of the fitted maximal effect
Target sequence (P17405 47-631 limits assumed): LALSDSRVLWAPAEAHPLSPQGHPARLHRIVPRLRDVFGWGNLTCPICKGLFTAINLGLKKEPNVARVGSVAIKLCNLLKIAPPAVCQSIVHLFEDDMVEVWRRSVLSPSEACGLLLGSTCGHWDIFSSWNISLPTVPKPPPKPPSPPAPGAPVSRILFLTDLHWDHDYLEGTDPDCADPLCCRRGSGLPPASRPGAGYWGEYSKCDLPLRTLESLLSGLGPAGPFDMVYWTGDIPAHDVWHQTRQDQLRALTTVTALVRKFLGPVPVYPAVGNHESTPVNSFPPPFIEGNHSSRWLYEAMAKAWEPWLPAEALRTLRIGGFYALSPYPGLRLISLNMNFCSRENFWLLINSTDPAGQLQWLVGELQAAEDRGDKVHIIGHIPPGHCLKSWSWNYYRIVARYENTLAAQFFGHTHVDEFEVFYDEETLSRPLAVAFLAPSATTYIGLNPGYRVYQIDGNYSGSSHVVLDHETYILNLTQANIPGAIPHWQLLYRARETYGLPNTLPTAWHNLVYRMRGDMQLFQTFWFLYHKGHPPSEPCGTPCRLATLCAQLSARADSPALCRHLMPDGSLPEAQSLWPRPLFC
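Fluorescence read-out (Ex 386 nm, Em 447 nm) after stopping the reaction at pH 10. Enzyme: ASM from human placenta; substrate HMU-PC0, 9 uM final; 60 min, 37 °C. Compound preincubation 10 min, ambient temperature.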
SW480 rerep: A quantitative high throughput screen for small molecules that induce DNA re-replication in SW480 colon adenocarcinoma cells; 1.8% of 340,000 active; Potency, µM (top dose mostly 46.1 µM), for the others: at the top dose re-replication activation, most hits filed as activators; SW480 DNA re-replication, Hoechst DNA content imaging, 48 h; AID 624297, 2012; further: potency means the concentration at half of the fitted maximal effect; % of control where 0% means no effect; nearly all actives have a fitted effect of over 55% in size
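Cells (250 per well) received 23 nL compound or DMSO by pin tool and were kept 48 hr at 37 C, 5% CO2. Nuclei were then stained with Hoechst for 40 min and scanned for DNA content.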
KB-3-1 tox: qHTS assay for MDR1-selective chemotherapeutics: Primary screen using the parental adenocarcinoma cell KB-3-1. KB-3-1 viability, CellTiter-Glo ATP luminescence, 72 h. Potency, µM (titrated, usually from 46.1 µM), hits mostly cytotoxic. 1.4% of 400,000 active; further: potency means the concentration at half of the fitted maximal effect; on the % scale 0 is the no-effect control and ±100 the full control effect; nearly all actives have a fitted effect of over 60% in size
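Cytotoxicity measured as CellTiter-Glo luminescence after 72 h at 37 C. Compound titrations were pinned onto drug-naive KB-3-1 parental adenocarcinoma cells grown in DMEM with 10% FBS, and normalized data fitted to concentration-response curves.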
Giardia killer: Small Molecules that selectively kill Giardia lamblia: qHTS; AID 540267, 2011; Giardia lamblia trophozoite viability; activity change, % at 7.66 µM, hits read low; 0.15% of 340,000 active; in the data active means activity change below about -80%; inconclusive means between about -30% and that limit;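 further: parasites exposed to compound for two days anaerobically before the ATP read; on the % scale 0 is the no-effect control and ±100 the full control effect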
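Trophozoites 100 cells/well + cpd; 48 hrs, 37 deg C, anaerobic. ATPLite 1-Step added, 15-30 min RT, luminescence read (ATP-based viability).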
* hit, by the source's call. Only some compounds are listed: those with a hit (about 6.9% of all), similar ones and a draw of the others. Unless noted, the call rests on the fitted dose curve; in most records, active means well fitted curve in the direction sought with a large enough effect; inconclusive means small, poorly fitted or top-dose-only effect, or another doubt; inactive means no such curve, though single readings can be large; an effect the other way counts as inactive or inconclusive.

How did COC(=O)/C(=N/Nc1ccccc1Cl)Sc1nnc(C(O)c2ccccc2)n1-c1ccccc1 (centres undefined) do in these assays?
KB-V1 cytotox: inactive; MCF10A rerep: -2%; S-ASM inh: -2%; SW480 rerep: -9%; KB-3-1 tox: inactive; Giardia killer: 3

What do the screens show for `CCOC(=O)c1ccccc1NC(=O)CN(c1ccccc1)S(=O)(=O)c1ccc(OCC)cc1`?
KB-V1 cytotox: inactive; KB-3-1 tox: inactive

Results for COc1ccc(/C=N/NC(=O)c2nc(-c3ccccc3)n(-c3ccccc3)n2)cc1 ?
KB-V1 cytotox: inactive; MCF10A rerep: 6%; S-ASM inh: -14%; SW480 rerep: -8%; KB-3-1 tox: inactive; Giardia killer: -17

How did COc1ccc2[nH]c(C)c(C(=O)CNc3nccs3)c2c1 do in these assays?
KB-V1 cytotox: inactive; KB-3-1 tox: inactive

Results for CCNc1ccc(S(=O)(=O)C(F)(F)F)cc1NC(=O)C12CCC(CC1)C2 ?
KB-V1 cytotox: inactive; MCF10A rerep: 9%; S-ASM inh: 2%; SW480 rerep: 9%; KB-3-1 tox: inactive; Giardia killer: -20

How did Cc1cc2cc(C#N)c(NCCNC(=S)NCCCN3CCOCC3)nc2cc1C do in these assays?
KB-V1 cytotox: inconclusive; MCF10A rerep: 21µM*; S-ASM inh: inactive; SW480 rerep: 16µM*; KB-3-1 tox: inactive; Giardia killer: 14

What do the screens show for `CCC(Sc1nnc2c(n1)[nH]c1ccccc12)C(=O)Nc1ccccc1OC` (centres undefined)?
KB-V1 cytotox: inconclusive; KB-3-1 tox: inactive

How did CCOC(=O)c1ccc(Cl)c(NC(=O)c2ccc(-c3ccccc3)cc2)c1 do in these assays?
KB-V1 cytotox: inactive; MCF10A rerep: 3.7µM*; S-ASM inh: -1%; SW480 rerep: -1%; KB-3-1 tox: inconclusive; Giardia killer: -1

What do the screens show for `O=C(/C=C/c1cccc(Br)c1)N1CCN(c2cccc(C(F)(F)F)c2)CC1`?
KB-V1 cytotox: inconclusive; MCF10A rerep: inconclusive; S-ASM inh: inconclusive; SW480 rerep: inconclusive; KB-3-1 tox: inactive; Giardia killer: 8

How did CO[C@H]1C[C@@H]2CC[C@@H](C)[C@@](O)(O2)C(=O)C(=O)N2CCCC[C@H]2C(=O)O[C@H]([C@H](C)C[C@@H]2CC[C@@H](OC(=O)C(C)(CO)CO)[C@H](OC)C2)CC(=O)[C@H](C)/C=C(\C)[C@@H](O)[C@@H](OC)C(=O)[C@H](C)C[C@H](C)/C=C/C=C/C=C/1C do in these assays?
MCF10A rerep: 4%; SW480 rerep: -1%

Results for C/C(=N\NC(=O)C(C)Nc1cccc(Cl)c1)c1ccc([N+](=O)[O-])cc1 (centres undefined) ?
KB-V1 cytotox: 18µM*; MCF10A rerep: -81%; S-ASM inh: -2%; SW480 rerep: -124%; KB-3-1 tox: inactive; Giardia killer: -13

What do the screens show for `O=C(COc1ccc(/C=N/NC(=O)c2cc3ccccc3o2)cc1Br)Nc1ccccc1`?
KB-V1 cytotox: inconclusive; MCF10A rerep: inconclusive; S-ASM inh: 48%; SW480 rerep: inconclusive; KB-3-1 tox: 13µM*; Giardia killer: -22

How did Cc1ccccc1N1C(=O)C(Oc2ccc(Cl)cc2)C1CNC(C)(C)C (centres undefined) do in these assays?
KB-V1 cytotox: 5.8µM*; MCF10A rerep: 12%; S-ASM inh: 3%; SW480 rerep: inconclusive; KB-3-1 tox: inactive; Giardia killer: 28

What do the screens show for `COc1ccc(/C=C2\N=C(SC)N(c3ccccc3OC)C2=O)cc1`?
KB-V1 cytotox: inactive; MCF10A rerep: inconclusive; S-ASM inh: 28%; SW480 rerep: 18µM*; KB-3-1 tox: inconclusive; Giardia killer: -28

What do the screens show for `COc1ccc(C(=O)NCCS(=O)(=O)NCc2ccc(F)cc2)cc1`?
KB-V1 cytotox: inactive; MCF10A rerep: 18%; S-ASM inh: -4%; SW480 rerep: 3.7µM*; KB-3-1 tox: inactive; Giardia killer: inconclusive

Results for Cn1c(=O)c2c(nc(SCC(=O)NCc3ccco3)n2C)n(C)c1=O ?
KB-V1 cytotox: inactive; MCF10A rerep: -17%; S-ASM inh: 2%; SW480 rerep: -14%; KB-3-1 tox: inactive; Giardia killer: 8

How did CCOC(=O)Cn1c(=O)oc2cc(S(=O)(=O)N3CCN(c4cccc(C)c4C)CC3)ccc21 do in these assays?
KB-V1 cytotox: inactive; KB-3-1 tox: inactive

Results for COc1cccc(-c2cc(C(F)(F)F)n3ncc(C(=O)O)c3n2)c1 ?
KB-V1 cytotox: inactive; MCF10A rerep: 2%; S-ASM inh: 3%; SW480 rerep: -5%; KB-3-1 tox: inactive; Giardia killer: -21

What do the screens show for `Cc1ccc2cc3cc(C(=O)NCc4ccco4)oc3nc2c1`?
KB-V1 cytotox: inactive; MCF10A rerep: 17%; S-ASM inh: -4%; SW480 rerep: -4%; KB-3-1 tox: 3.5µM*; Giardia killer: -21

What do the screens show for `Cc1cccc(C(=O)NC(=S)Nc2ccc(N3CCOCC3)cc2)c1`?
KB-V1 cytotox: 18µM*; MCF10A rerep: inconclusive; S-ASM inh: 0%; SW480 rerep: -2%; KB-3-1 tox: inactive; Giardia killer: -18

How did C=CCn1c(O)c(N=NC(=S)Nc2ccc(OC)cc2)c2ccccc21 do in these assays?
KB-V1 cytotox: inactive; MCF10A rerep: 1%; S-ASM inh: -10%; SW480 rerep: 2%; KB-3-1 tox: inconclusive; Giardia killer: 3

What do the screens show for `O=C1CCC[C@@H]2[C@@H](Cc3ccccc3)[C@@H](Nc3ccccc3)C[C@@H]3CCN1[C@@H]32`?
KB-V1 cytotox: inconclusive; KB-3-1 tox: inactive

What do the screens show for `O=c1[nH]c(CN2CCN(c3ccc([N+](=O)[O-])cc3)CC2)nc2ccsc12`?
KB-V1 cytotox: 18µM*; MCF10A rerep: -3%; S-ASM inh: -5%; SW480 rerep: 0%; KB-3-1 tox: 16µM*; Giardia killer: -2

Results for O=C(Nc1ccccc1)N1CCn2c(nc3ccccc32)C1 ?
KB-V1 cytotox: 23µM*; MCF10A rerep: 15%; S-ASM inh: 2%; SW480 rerep: 0%; KB-3-1 tox: inactive; Giardia killer: 5

Results for O=C1NC(Cc2ccccc2)c2nc3ccc(F)cc3c(=O)n2-c2cc3ccccc3cc21 (centres undefined) ?
KB-V1 cytotox: 21µM*; KB-3-1 tox: inconclusive

How did N#Cc1c2ccc(OCC(N)=O)cc2n2ccccc12 do in these assays?
KB-V1 cytotox: inactive; MCF10A rerep: 22%; S-ASM inh: 342%; SW480 rerep: 10%; KB-3-1 tox: inconclusive; Giardia killer: -5
